PI5P4K alpha inh – qHTS for Inhibitors of phosphatidylinositol 5-phosphate 4-kinase (PI5P4K) | Phosphatidylinositol 5-phosphate 4-kinase type-2 alpha (Homo sapiens), P48426 | PI5P4Kalpha enzyme, ADP-Glo luminescence, 60 min; hits give low values | max response, % | hit rate 1.2% among 330,000; active means max response of -50% or lower; inconclusive means between -30% and -50%; inactive means -30% or higher; further: value at the top dose of about 77 µM; on the % scale 0 is the no-effect control and ±100 the full control effect
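qHTS, 1536-well: enzyme/substrate mix, compound by pin tool, 5 microM ATP final; RT 60 min; ADP-Glo reagents 1 (45 min) then 2 (30 min); luminescence.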
PLK1 PBD block – qHTS for Inhibitors of PLK1-PDB (polo-like kinase 1 - polo-box domain): Primary Screen | Potency, µM, inactives show max response, negative = inhibition, usual class: inhibitors | hit rate 2.8% among 360,000 | Plk1 PBD binding of FITC phosphopeptide, fluorescence polarization; further: potency means the concentration at half of the fitted maximal effect; series mostly up to about 57 µM; on the % scale 0 is the no-effect control and ±100 the full control effect; nearly all actives have a fitted effect of over 65% in size
Target sequence (P53350 whole entry, looked up, the tested form may be a part): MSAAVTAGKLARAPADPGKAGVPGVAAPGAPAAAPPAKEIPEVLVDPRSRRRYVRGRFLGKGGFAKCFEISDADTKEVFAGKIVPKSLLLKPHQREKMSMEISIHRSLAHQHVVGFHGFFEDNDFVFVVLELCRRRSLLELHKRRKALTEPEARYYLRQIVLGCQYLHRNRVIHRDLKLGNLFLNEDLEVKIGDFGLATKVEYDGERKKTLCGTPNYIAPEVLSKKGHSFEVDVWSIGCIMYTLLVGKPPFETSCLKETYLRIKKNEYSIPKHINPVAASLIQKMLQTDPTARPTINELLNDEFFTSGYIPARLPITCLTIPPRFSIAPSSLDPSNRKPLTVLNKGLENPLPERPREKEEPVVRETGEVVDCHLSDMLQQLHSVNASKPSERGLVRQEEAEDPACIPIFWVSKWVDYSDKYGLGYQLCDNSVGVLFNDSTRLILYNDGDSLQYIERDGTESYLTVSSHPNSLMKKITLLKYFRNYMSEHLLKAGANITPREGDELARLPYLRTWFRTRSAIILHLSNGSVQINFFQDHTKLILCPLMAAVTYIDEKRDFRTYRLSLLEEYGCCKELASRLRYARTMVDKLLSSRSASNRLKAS
VDR inhibitor – Inhibitors of the vitamin D receptor (VDR): qHTS. VDR-SRC2-3 peptide fluorescence polarization, 2 h. hit rate 0.93% among 400,000. Potency, µM, without a hit: max response, negative = inhibition, usual class: inhibitors; further: potency means the concentration at half of the fitted maximal effect; on the % scale 0 is the no-effect control and ±100 the full control effect
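VDR–SRC2-3 interaction, FP format. Cmpds 23 nl via pintool, brief spin, 2 h ambient incubation.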
TCR act – Activators of T cell receptors: qHTS campaign | AID 504894, 2011 | 330,000 tested, under 10 active | primary human leukocytes, anti-CD3, IL-2 HTRF, 48 h | Potency, µM (series often up to 9.22 µM), for inactives: at the highest dose activation of IL-2 secretion, usual class: activators; further: % of control where 0% means no effect
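HTRF read-out of IL-2 secretion: europium cryptate donor excited at 320nm, d2 acceptor emission at 665nm. Cells were primary human leukocytes incubated 48 hr with compounds and a-CD3 beads, supplying TCR signal only.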
WRN helicase inh – qHTS for Inhibitors of WRN Helicase. WRN helicase unwinding, fluorescent forked duplex, kinetic. hit rate 0.46% among 360,000. Potency, µM (series often up to 114 µM), for inactives: at the top dose activity change, negative = inhibition, actives largely listed as inhibitors. Bifunctional 3'-5' exonuclease/ATP-dependent helicase WRN (Homo sapiens), Q14191; further: potency means the concentration at half of the fitted maximal effect; on the % scale 0 is the no-effect control and ±100 the full control effect; nearly all actives have a fitted effect of over 55% in size
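Fluorescence dequenching readout, ex 525 nm/em 598 nm, kinetic mode: forked duplex DNA (100 nM final) with adjacent fluorophore and quencher unwound by WRN (20 nM final) with 2 mM ATP. Compound preincubation 15 min, room temperature.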
FEN1 inhibitor – qHTS Assay for the Inhibitors of Human Flap endonuclease 1 (FEN1) | Recombinant FEN1 flap cleavage, fluorescence, 15 min | Potency, µM (highest dose often 114 µM), for the others: at the highest dose activity change, negative = inhibition, hits mostly inhibitors | hit rate 0.35% among 390,000 | AID 588795, 2011; further: potency means the concentration at half of the fitted maximal effect; on the % scale 0 is the no-effect control and ±100 the full control effect; nearly all actives have a fitted effect of over 65% in size
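Quantitative HTS format: each compound was titrated, incubated with 10 nM nuclease for 15 min at room temperature, then challenged with flap substrate at 50 nM final. Signal change over 15 min gave concentration–effect curves.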
Numbers without * were called inactive; ? = inconclusive; · = not tested or not shown; ! = not confirmed by another sample; [ ] = dose if it differs, or a comment. Shown are actives, neighbours in structure and some others; about 3.7% of the full set was active somewhere. Unless noted, the call rests on the fitted dose curve; in most records, active means well fitted curve in the direction sought with a large enough effect; inconclusive means small, poorly fitted or top-dose-only effect, or another doubt; inactive means no such curve, though single readings can be large; an effect the other way counts as inactive or inconclusive.

SMILES | PI5P4K alpha inh | PLK1 PBD block | VDR inhibitor | TCR act | WRN helicase inh | FEN1 inhibitor
Cn1c(SCc2ccccc2Cl)nc(=O)c2c1NC(=O)CC2c1cc(F)ccc1F (configuration not stated) | · | · | 5% | · | · | 16%
CC1C(C#N)=C(SCC(N)=O)NC2=C1C(=O)CC(C)(C)C2 (configuration not stated) | -6 | 27µM* | ? | -3% | -6% | -6%
CC(C)(C)S(=O)(=O)/C(C#N)=N/Nc1ccc(S(C)(=O)=O)cc1 | 12 | 21µM* | -4% | -4% | -4%[57.1 µM] | -9%
Cc1c2ccccc2cc[n+]1C | · | · | · | · | · | 14%
CCOC(=O)c1c(NC(C)=O)c2c3c(sc2n1Cc1nc(-c2ccc(Cl)cc2)oc1C)CCCC3 | · | · | 0% | · | · | -6%
CC(CS(=O)(=O)c1ccc2c(c1)NC(=O)CS2)C(=O)NCc1ccccc1Cl (configuration not stated) | ? | ? | 6% | 1% | 40µM* | -21%
O=C(CCC(=O)NCCO)NCCO | -4 | 1% | -10% | -7% | -6% | 1%
O=c1cc(C(F)(F)F)nc(SCc2cccc3ccccc23)[nH]1 | 35 | 30µM* | -11% | 9% | -5% | -7%
N#C/C(=C\c1coc2ccccc2c1=O)C(N)=S | ? | 12µM* | ? | 0% | -25% | 16%
O=C(CSc1nnc(-c2ccccc2)o1)Nc1ccccc1F | 0 | 21µM* | ? | -1% | -3% | 38%
COc1cccc(-n2c(-c3ccco3)nc3c(cnn3-c3ccccc3C)c2=O)c1 | · | · | -29% | · | · | 0%
NC(=O)NC(CC(=O)NCCc1ccc(S(N)(=O)=O)cc1)c1ccc(Cl)cc1 (configuration not stated) | -17 | 15µM* | ? | 5% | 3% | -6%
Cc1ccccc1NC(=O)CN1C(=O)S/C(=C\c2cccn2-c2cccc(C(=O)O)c2)C1=O | -4 | ? | 14% | -2% | ? | ?
Cc1c(C(=O)N2CCOCC2)c(S(=O)(=O)Nc2ccc(C(C)C)cc2)c(C)n1C | -16 | 27µM* | ? | -4% | -1% | 19%
CC(C)NC(=O)C1(c2ccccc2)CC1(Cl)Cl (configuration not stated) | -2 | 13µM* | -28% | -2%[46.1 µM] | -3% | 20%
CC(C)SCC(=O)Nc1ncc2c(n1)-c1ccccc1CC2 | ? | 19µM* | 7% | 3% | ? | -4%
Cc1ccc(C)c(C(=O)NCCN(C)C)c1 | -6 | -2% | 5% | 1% | -4% | -15%
CC(C)(CO)Cc1cc(C(C)(C)C)c(O)c(C(C)(C)C)c1 | 14 | -6% | -11% | 7% | -12% | -25%
Cc1ccc(NC(=O)CSc2nnc(-c3cc4occc4n3C)n2-c2ccccc2C)c(C)c1 | · | · | -4% | · | · | -11%
COc1ccc(NC(=O)c2cc3c(C)nn(-c4ccccc4)c3s2)c(OC)c1 | · | · | -1% | · | · | -2%
CC1CN(C(=O)CSc2cn(CC(=O)N3CCOCC3)c3ccccc23)CC(C)O1 (configuration not stated) | 6 | -15% | 1% | 1% | 9% | -9%
O=[N+]([O-])c1cccnc1Oc1cc(Cl)c(Cl)cc1Cl | 13 | 17µM* | · | · | -14% | ·
NCCNCCN | · | · | 16µM* | · | · | ·
COc1ccccc1CC(=O)Nc1ccc2nc(Nc3cccc(C(F)(F)F)c3)cc(C)c2c1 | · | · | 15% | · | · | -7%
COc1cc2[nH]c(=O)n(CCCCCC(=O)N3CCN(c4ccccc4)CC3)c(=O)c2cc1OC | · | -8% | 3% | -184% | -9% | 11%
SMILES | PI5P4K alpha inh | PLK1 PBD block | VDR inhibitor | TCR act | WRN helicase inh | FEN1 inhibitor
Oc1nc(Nc2cccc(Cl)c2)sc1/C=C1\C=Nc2ccccc21 | -62* | -20% | 0% | 0%[46.1 µM] | -31% | -20%
O=C(COC(=O)c1ccccc1)Nc1cccc(S(=O)(=O)NC2=NCCCCC2)c1 | -8 | 27µM* | -22% | 6%[46.1 µM] | -9% | 6%
Cn1cc(S(=O)(=O)c2ccc(Cl)cc2)c(=O)c2cc(F)c(N3CCCCCC3)cc21 | · | · | 25% | · | · | -10%
COc1cc(/C=C2\C(=N)N3N=C(S(C)(=O)=O)SC3=NC2=O)cc(OC)c1OCCOc1ccccc1C | ? | 30µM* | ? | -5% | ? | -22%
CC1CCCCC1NCc1cccc([N+](=O)[O-])c1 (configuration not stated) | -8 | 27µM* | -13% | 4% | 5% | -9%
CCCCOc1ccc(C(=O)NCCS(=O)(=O)N2CCN(c3ccccc3OC)CC2)cc1 | · | · | 14% | · | · | -15%
O=C(/N=C1\NC(=O)C(F)(C(F)(F)F)S1)NC1CCCCC1 (configuration not stated) | -61* | 13µM* | 50µM* | 1% | 50µM* | 1%
O=C(OCCN1C(=O)c2cccc3c(N4CCOCC4)ccc(c23)C1=O)c1ccc(Cl)cc1 | 16 | ? | -10% | -7%[46.1 µM] | -5% | 0%
O=c1c2ccccc2nnn1CSc1nnnn1-c1ccc(O)cc1 | -5 | -5% | -8% | 7% | -2% | 12%
COc1cc(/C=C2/C(=N)N3C(=NC2=O)SN=C3S(=O)(=O)C(C)C)ccc1OC(=O)c1ccco1 | -75* | 21µM* | ? | 2% | -21% | -1%
O=C(C[n+]1c2ccccc2cc2ccccc21)c1ccc(F)cc1 | · | · | · | · | · | 0%
O=Cc1ccc2oc3nc4n(c(=O)c3c(=O)c2c1)CCCS4 | -73* | ? | 7% | -1% | 20µM* | 50µM*
CCOC(=O)c1c(-c2ccc(OC)cc2)csc1NC(=O)CCN1C(=O)c2ccccc2C1=O | · | 11µM* | -30% | 0% | -6% | -19%
COc1cccc(/C=N\NC(=O)c2sc(N)nc2C)c1OC | ? | 27µM* | -7% | -1% | -16% | -3%
CC1CC=CC2C1C(=O)N(Cc1ccccc1)C2c1ccc2ccccc2c1Br (configuration not stated) | · | · | -19% | · | · | -16%

Compound activity (PubChem BioAssay)
